The values below come from PubChem BioAssay (Tox21).

Each structure is given as a SMILES string. Where “and” joins values, the source holds several entries; their conditions need not be identical. Equal entries are not always repeated. Inconclusive results are not listed. Calls of active or inactive are those of the source. Calls follow the shape of the dose curve; as a rule, active = well fitted curve in the direction sought with a large enough effect in the repeat runs; inconclusive = weak or mixed curves; inactive = no such curve, though single readings can be large; an effect the other way counts as inactive or inconclusive.

Assay [1] in a line: A CellTox Green Cytotoxicity Assay to monitor cytotoxicity in HepG2 cells - 32 hour (AID 1224883). Also: nearly all actives have a fitted effect of over 50% in size. In a few lines:
(§1)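 Measurements at 0, 8, 16, 24, 32 and 40 h of treatment captured CellTox Green fluorescence in HepG2 cells that had been co-plated with reagent and preincubated 5 h at 37 C/5% CO2.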

The nature of assay [2]: A CellTox Green Cytotoxicity Assay to monitor cytotoxicity in HEK293 cells - 8 hour (AID 1224884). Also: nearly all actives have a fitted effect of over 35% in size. In outline: (§2)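 Tox21 screen in HEK293: membrane-impermeant cyanine dye fluoresces on binding dead-cell DNA; compound pinned 5 h post-seeding, plates held at 37 C, signal read repeatedly through 40 h.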
The nature of assay [3]: qHTS RealTime-Glo MT Cell Viability Assay in HepG2 cells - 16 hour (AID 1224885). Also: nearly all actives have a fitted effect of over 50% in size. In outline:
(§3)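 HepG2 cells (600/well) were dispensed with RealTime-Glo reagents, incubated 5 h at 37 °C, then treated with compounds in DMSO for up to 40 h. Nonlytic NanoLuc luminescence reflecting viable cells was read at each stated time point.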
(Quantitative high-throughput screening tests each substance at several concentrations.)

Assay [4] in a line: qHTS RealTime-Glo MT Cell Viability Assay in HEK293 cells - 8 hour (AID 1224887). Also: nearly all actives have a fitted effect of over 50% in size. In outline: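 HEK293 + NanoLuc + prosubstrate, 600 cells/well; 5 h, 37 C/5% CO2; compound 23 nL in DMSO by pintool; 37 C; luminescence read at 0, 8, 16, 24, 32 and 40 h time points.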
The nature of assay [5]: qHTS RealTime-Glo MT Cell Viability Assay in HepG2 cells - 0 hour (AID 1224889). Also: nearly all actives have a fitted effect of over 50% in size. In a few lines: as §3
Assay [6] in a line: A CellTox Green Cytotoxicity Assay to monitor cytotoxicity in HepG2 cells - 8 hour (AID 1224890). Also: nearly all actives have a fitted effect of over 45% in size. In a few lines:
as §1

Assay [7] is described as follows: qHTS assay to identify small molecule antagonists of the estrogen receptor alpha (ER-alpha) signaling pathway using the BG1 cell line in the presence of 0.1 nM 17-beta-estradiol - cell viability counter screen (AID 1259241). Also: nearly all actives have a fitted effect of over 40% in size. In a few lines:
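CellTiter-Fluor read (30 min, 37C) on ER-alpha/ERE-luc VM7Luc4E2 cells; 22 hr compound treatment; agonist 0.1 nM E2 final; same-well multiplex.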

The nature of assay [8]: qHTS assay to identify small molecule antagonists of the androgen receptor (AR) signaling pathway using the MDA cell line in the presence of 0.5 nM R1881 - cell viability counter screen (AID 1259242). Also: nearly all actives have a fitted effect of over 45% in size. In outline:
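Concentration-response screen of compounds for toxicity in MDA-kb2 reporter cells: 16 hr at 37C with 0.5 nM R1881, endpoint live-cell protease fluorescence measured in the reporter wells.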

A short description of assay [9]: A CellTox Green Cytotoxicity Assay to monitor cytotoxicity in HEK293 cells - 16 hour (AID 1224888). Also: nearly all actives have a fitted effect of over 35% in size. In a few lines: as §2
A short description of assay [10]: qHTS RealTime-Glo MT Cell Viability Assay in HEK293 cells - 24 hour (AID 1224886). Also: nearly all actives have a fitted effect of over 50% in size. In outline:
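HEK293 cells seeded with NanoLuc/prosubstrate reagent, rested 5 h at 37 C, then dosed and kept at 37 C up to 40 h. Nonlytic real-time luminescence from viable cells read at 0, 8, 16, 24, 32 and 40 h.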
Potency is read from the fitted curve at half-maximal effect.

`N#CSCSC#N`: the Potency in [1] is 39.8 µM (active) and 17.2 µM (active); in assay [3], 56.2 µM (active) and 19.3 µM (active); in [4], 22.4 µM (active) and 21.7 µM (active); in assay [6], 34.3 µM (active); in assay [7], 70.1 µM (active); in assay [8], 62.5 µM (active). Besides, the Potency entry in assay [2] and in assay [5] was “inactive” in each case.

As for `ClC1=C(Cl)[C@]2(Cl)[C@@H]3[C@@H](Cl)[C@H](Cl)C[C@@H]3[C@@]1(Cl)C2(Cl)Cl`, the Potency result in [1], in assay [2], in assay [3], in assay [4], in assay [5] and in [6] was “inactive” in each case. For the same molecule, the Potency result in assay [7] and in assay [8] was “inactive” each time.

As for `CCC[CH2][Sn]([CH2]CCC)([CH2]CCC)[O]C(=O)c1ccccc1`, the Potency in assay [1] was 0.692 µM (active); in [2] it was 11 µM (active); in [3], 0.616 µM (active); in [4] it was 0.871 µM (active); in assay [9], 4.36 µM (active); in assay [6], 1.1 µM (active). The Potency in assay [7] was 21.7 µM (active); in [8] it was 1.54 µM (active). In addition, the Potency entry in [5] is “inactive”.

`[Cd+2].[Cl-].[Cl-]`: in assay [1], the Potency was 22.1 µM (active) and 24.5 µM (active). Further, the Potency entry in [2], in assay [3], in [4], in [9], in [5] and in assay [7] was “inactive” each time.

Consider `COc1ccc(OC)c(C=O)c1`, for which the Potency result in [1], in assay [2], in assay [3], in [9], in assay [5] and in [6] was “inactive” throughout. Also, the Potency entry in assay [7] and in assay [8] was “inactive” throughout.

Turning to `c1cc[c]([Sb]([c]2ccccc2)[c]2ccccc2)cc1`, the Potency result in [1], in [2], in assay [3], in assay [4], in assay [9] and in assay [5] was “inactive” throughout. In addition, the Potency entry in assay [7] and in [8] was “inactive” throughout.

For the molecule `BrC(Br)Br`, the Potency result in assay [1], in assay [2], in assay [3], in assay [4], in assay [9] and in assay [5] was “inactive” each time. Besides, the Potency result in assay [6], in [7] and in assay [8] was “inactive” each time.

For the molecule `C[C@@H]1O[C@@H](O[C@H]2C[C@@H](O)[C@]3(CO)[C@H]4[C@H](O)C[C@]5(C)[C@@H](C6=CC(=O)OC6)CC[C@]5(O)[C@@H]4CC[C@]3(O)C2)[C@H](O)[C@H](O)[C@H]1O`, the Potency result in assay [1], in [2], in [9], in [6], in assay [7] and in assay [8] was “inactive” in each case.

`O=c1ssc(Cl)c1Cl`: the Potency in assay [1] is 19.5 µM (active); in assay [3], 21.9 µM (active); in [10], 15.5 µM (active); in assay [4], 17.4 µM (active); in [9] it was 38.9 µM (active); in [5], 43.6 µM (active). The Potency in assay [6] is 24.5 µM (active); in assay [8], 54.5 µM (active). In [7], the Potency result was “inactive”.

As to `CCCN(CC)CC1COC2(CCC(C(C)(C)C)CC2)O1` (stereo unspecified), the Potency entry in [1], in assay [3], in assay [10], in assay [4], in [9] and in [5] was “inactive” in each case. In addition, the Potency result in [6], in [7] and in assay [8] was “inactive” in each case.

`COC(=O)N(C(=O)N1COC2(C(=O)OC)Cc3cc(Cl)ccc3C2=N1)c1ccc(OC(F)(F)F)cc1` (stereo unspecified): the Potency result in assay [1], in assay [2], in assay [3], in [9], in assay [5] and in assay [7] was “inactive” in each case. In addition, the Potency result in assay [8] was “inactive”.

Take `CC(C)C1CCC(Cc2ccc(Cl)cc2)C1(O)Cn1cncn1` (stereo unspecified): the Potency in assay [1] is 43.2 µM (active); in assay [3], 34.3 µM (active); in [10], 12.2 µM (active); in assay [4], 13.7 µM (active); in [6], 54.4 µM (active). Moreover, the Potency result in assay [9], in [5] and in assay [7] was “inactive” each time.

Consider `CCCOCC(=Nc1ccc(Cl)cc1C(F)(F)F)n1ccnc1`, for which the Potency in assay [1] is 43.6 µM (active); in assay [2], 54.9 µM (active); in [4], 43.6 µM (active); in [9], 54.9 µM (active). The Potency entry in assay [5] is “inactive”.

With `Clc1ccc(CSC(Cn2ccnc2)c2ccc(Cl)cc2Cl)cc1` (stereo unspecified), the Potency result in assay [1], in assay [2], in assay [9], in assay [5], in assay [6] and in assay [7] was “inactive” in each case.

Turning to `Cn1cc(C2=C(c3cn(C4CCN(Cc5ccccn5)CC4)c4ccccc34)C(=O)NC2=O)c2ccccc21`, the Potency result in [1], in [2], in [10], in [4], in [9] and in [5] was “inactive” in each case. The Potency result in [7] and in assay [8] was “inactive” in each case.

On to `CCOCn1c(-c2ccc(Cl)cc2)c(C#N)c(Br)c1C(F)(F)F`, for which the Potency was 12.3 µM (active) in [1], 4.9 µM (active) in assay [10], 19.5 µM (active) in assay [4] and 5.45 µM (active) in [8]. Also, the Potency entry in assay [2], in [9], in assay [5] and in assay [6] was “inactive” throughout.

For the molecule `ClCCN1CCOCC1`, the Potency result in assay [1], in assay [3], in [10], in assay [4], in assay [9] and in [5] was “inactive” each time. The Potency result in [6], in assay [7] and in [8] was “inactive” each time.

Take `CC(=O)c1ccc(-c2ccccc2)cc1`: the Potency result in [1], in [3], in [10], in [4], in assay [9] and in assay [5] was “inactive” in each case. In addition, the Potency result in [6], in [7] and in assay [8] was “inactive” in each case.

For the molecule `Nc1ccc([N+](=O)[O-])cc1Cl`, the Potency result in assay [1], in assay [3], in assay [10], in [4], in assay [9] and in assay [5] was “inactive” each time. Also, the Potency result in assay [6] was “inactive”.

As for `CC(=O)C(Cl)(Cl)Cl`, the Potency result in assay [1], in [2], in [3], in assay [9] and in assay [6] was “inactive” in each case. The values for the Potency in [7] and in assay [8] were 20.9 µM (active) and 14.8 µM (active), respectively.

Turning to `[Hg+2].[I-].[I-]`, the Potency in assay [1] was 7.76 µM (active); in [3] it was 11 µM (active); in assay [10], 3.09 µM (active); in assay [4] it was 6.16 µM (active); in assay [9] it was 43.6 µM (active); in assay [5], 24.5 µM (active). For the same molecule, the Potency in assay [6] was 15.5 µM (active); in assay [7], 30.6 µM (active).

Regarding `CC(=[OH+])/C=C(/C)[O-].CC(=[OH+])/C=C(\C)[O-].CC(=[OH+])/C=C(\C)[O-].[Fe]`, the Potency result in assay [1], in [3], in [10], in [4], in [9] and in assay [5] was “inactive” each time. The Potency entry in [6], in assay [7] and in assay [8] was “inactive” each time.

On to `CCCCCCCCCCCCCN1CC(C)OC(C)C1` (stereo unspecified), for which the Potency result in assay [1], in assay [3], in [10], in assay [4], in assay [9] and in assay [5] was “inactive” throughout. For the same molecule, the Potency result in assay [6], in assay [7] and in assay [8] was “inactive” in each case.
